Compound activity deposited in PubChem BioAssay by National Center for Advancing Translational Sciences (NCATS).
Compounds with a hit are over-represented: about 11% of the library has one in this group of screens.
IMPase Li inh: IMPase inhibition in cells with lithium potentiation. CHO-M1 cells, IP1 TR-FRET (IP-One), carbachol + lithium. Potency, µM (titrated, usually from 59.4 µM), inactives show top-dose activity, negative = IMPase inhibition, most hits filed as inhibitors. hit rate 0.35% among 210,000;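 note: IP1 builds up when IMPase is blocked and the TR-FRET signal falls; potency is the fitted concentration of half-maximal effect; plate controls were basal vehicle for no effect and high inhibitor control for full effect; nearly all actives have a fitted effect of over 50% in size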
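CHO cells stably expressing M1 receptor (2000/well, cultured 16–30 h) treated 30 min at 37C with compound plus low lithium. Cytosolic IP1 by TR-FRET (665/620 ratio and 620 channel) after 10 min lysis; AC50 by Hill fit.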
ALOX12 inhib: blocks human 12-lipoxygenase activity; Potency, µM (highest dose often 57.1 µM), for inactives: at the top dose activity change, negative = inhibition, hits mostly inhibitors; purified 12-hLO, xylenol orange hydroperoxide absorbance; hit rate 0.12% among 150,000; P18054; AID 1452; note: potency is the fitted concentration of half-maximal effect; nearly all actives have a fitted effect of over 55% in size
Target sequence (P18054 whole entry, looked up): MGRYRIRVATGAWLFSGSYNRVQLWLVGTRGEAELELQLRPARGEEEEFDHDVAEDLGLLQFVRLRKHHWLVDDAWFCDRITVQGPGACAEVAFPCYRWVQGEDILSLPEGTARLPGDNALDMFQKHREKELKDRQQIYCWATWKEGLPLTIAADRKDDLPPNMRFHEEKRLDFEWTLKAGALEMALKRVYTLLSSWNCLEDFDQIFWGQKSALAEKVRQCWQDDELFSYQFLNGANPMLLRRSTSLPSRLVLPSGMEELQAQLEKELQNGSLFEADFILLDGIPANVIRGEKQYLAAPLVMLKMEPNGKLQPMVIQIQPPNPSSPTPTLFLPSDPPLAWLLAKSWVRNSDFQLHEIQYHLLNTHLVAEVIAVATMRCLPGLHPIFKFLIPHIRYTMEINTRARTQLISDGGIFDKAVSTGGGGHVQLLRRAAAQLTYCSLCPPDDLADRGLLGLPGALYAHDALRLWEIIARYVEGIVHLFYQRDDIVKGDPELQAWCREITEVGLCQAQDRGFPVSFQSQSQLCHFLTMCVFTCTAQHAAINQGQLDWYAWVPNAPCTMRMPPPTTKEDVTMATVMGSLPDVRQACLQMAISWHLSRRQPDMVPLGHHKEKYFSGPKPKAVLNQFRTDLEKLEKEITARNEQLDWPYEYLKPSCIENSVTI
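Purified human 12hLO (150 nM), preincubated 15 min with compound, then 40 uM arachidonic acid for 30 min, room temperature, Hepes pH 7.0 with 0.01% Triton X-100. Hydroperoxide detected by ferrous iron/xylenol orange; 573/405 nm absorbance ratio gives reaction progress.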
IMPase inh: cell-permeable inhibitors of inositol monophosphatase (IMPase); P97697; CHO-M1 cells, IP1 accumulation, HTRF TR-FRET ratio; inhibition (IP1 accumulation), % at 46.1 µM; 120,000 tested, under 10 active; AID 901; active = well fitted curve in the direction sought with a large enough effect in the signal ratio, not every such curve was filed as active; inconclusive = small, poorly fitted or top-dose-only effect, or a change in a side signal; inactive = no such curve, though single readings can be large or run the other way; the % refers to the signal ratio;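 note: cells stimulated with carbachol in lithium chloride buffer; plate controls were DMSO basal wells for no effect and reference inhibitor wells for full effect; higher means more IMPase inhibition seen as more IP1 and lower FRET ratio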
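CHO-M1, 2000 cells/well, cultured 16–30 h; cpd up to 46 uM; carbachol (50 uM solution, stimulation buffer w/ 50 mM LiCl, pH 7.4), 30 min 37C; IP-One TR-FRET, 10 min RT; Ex 320/Em 665, 620; Hill-fit AC50.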
HPGD block: inhibitors of human 15-hydroxyprostaglandin dehydrogenase (HPGD); P15428; purified HPGD, NADH fluorescence kinetic, PGE2 substrate; hit rate 4.3% among 150,000; Potency, µM, without a hit: at the highest dose activity change, negative = inhibition, usual class: inhibitors; active = well fitted inhibition curve with a large enough effect, not every such curve was filed as active; inconclusive = small, poorly fitted or top-dose-only effect, or another doubt; inactive = no such curve, though single readings can be large or run the other way; note: potency is the fitted concentration of half-maximal effect
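20 nM HPGD preincubated 15 min at room temperature with compound in 50 mM Tris-HCl pH 8, 0.01% Tween 20. Started with 1 mM NAD+ and 30 uM prostaglandin E2; NADH fluorescence (360/450 nm) read 5 times over 30-s intervals, last minus first.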
ALDH1A1 block: blocks purified human ALDH1A1 activity | Potency, µM (highest dose often 75.3 µM), without a hit: at the top dose activity, negative = inhibition, usual class: inhibitors | Purified ALDH1A1, NADH fluorescence, propionaldehyde substrate | AID 1030 | P00352 | hit rate 7.3% among 220,000; active = well fitted inhibition curve with a large enough effect, not every such curve was filed as active; inconclusive = small, poorly fitted or top-dose-only effect, or another doubt; inactive = no such curve, though single readings can be large or run the other way;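 note: potency is the fitted concentration of half-maximal effect; plate controls were no enzyme wells and a reference inhibitor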
PNC assembly inh: inhibitors of perinucleolar compartment assembly | activity change (PNC), negative = inhibition, % at 10 µM | hit rate 3.1% among 140,000 | AID 2417 | PC3M PTB-GFP, PNC prevalence imaging, 16 h; hits give low values;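 active = readout at or below -70, meaning at least 70% loss of cells showing the perinucleolar compartment, a nuclear body marking cancer cells; inconclusive = readout between -30 and a set limit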;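 note: plate controls were DMSO wells for no effect and camptothecin positive control wells for full effect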
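PC3M cells stably expressing PTB-GFP, 750–1000 cells/well, treated 16 h at 37 °C with compound (23 nl of library stock), in duplicate. After paraformaldehyde fixation and Hoechst stain, imaged at 20x; PNC prevalence scored by image analysis.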
* marks the source's active call; other numbers are inactive results; [ ] = another dose, or the depositor's remark. Unless noted, calls come from the whole dose curve; as a rule, active = well fitted curve in the direction sought with a large enough effect; inconclusive = small, poorly fitted or top-dose-only effect, or another doubt; inactive = no such curve, though single readings can be large; an effect the other way counts as inactive or inconclusive. Unless noted, % is set by controls: 0 for no effect and ±100 for the full control effect.

How did CCCOc1cccc(C2c3c(oc4ccc(F)cc4c3=O)C(=O)N2CCc2ccc(OC)cc2)c1 (centres undefined) do in these assays?
IMPase inh: -6

How did CCN(CC)C(=O)c1sc(NC(=O)C(Sc2ccccc2)c2ccccc2)c(C(=O)OC(C)C)c1C (centres undefined) do in these assays?
IMPase Li inh: 9%[38.3 µM]; ALOX12 inhib: 4%; IMPase inh: 5; HPGD block: -21%; ALDH1A1 block: -15%; PNC assembly inh: 11

What do the screens show for `C=CCn1c(SCC(=O)NCc2ccco2)nnc1-c1ccc2ccccc2n1`?
IMPase Li inh: 17%[38.3 µM]; ALOX12 inhib: -8%; IMPase inh: 19; HPGD block: 16µM*; ALDH1A1 block: inconclusive; PNC assembly inh: 15

What do the screens show for `COc1ccc(C(=O)C2C(c3ccc(-c4ccccc4[N+](=O)[O-])o3)NC(=O)NC2(O)C(F)(F)F)cc1` (centres undefined)?
IMPase Li inh: -4%; ALOX12 inhib: -3%; IMPase inh: 1; HPGD block: -11%; ALDH1A1 block: 13µM*; PNC assembly inh: inconclusive

How did Nc1nc(SCc2ccc(Cl)cc2Cl)nc2nc3c(cc12)CCCC3 do in these assays?
IMPase Li inh: 4%; ALOX12 inhib: 1%; HPGD block: -28%; ALDH1A1 block: 3%; PNC assembly inh: -83*

How did O=C(Nc1nc(-c2ccc([N+](=O)[O-])cc2)cs1)c1c(F)cccc1F do in these assays?
IMPase Li inh: 0%; ALDH1A1 block: 4%

Results for O=C(O)C1=C[C@@H](C2CC2)C[C@@H](OCc2ccc(CO)cc2)O1 ?
IMPase Li inh: -1%; ALDH1A1 block: -12%

What do the screens show for `Cc1ccc(NC(=O)CCSc2nc(-c3ccc4c(c3)OCO4)cc(C(F)(F)F)n2)cc1`?
IMPase inh: -11

How did O=C(NC1CC1)C1CCN(C2CCN(C(=O)/C=C/c3ccc(F)cc3)CC2)CC1 do in these assays?
IMPase Li inh: 8%; ALDH1A1 block: 0%

How did CCn1cnc2sc(-c3ccccc3)cc2c1=O do in these assays?
IMPase Li inh: 2%[38.3 µM]; ALOX12 inhib: -1%; IMPase inh: 13; HPGD block: -21%; ALDH1A1 block: 14µM*; PNC assembly inh: 12

How did O=C(CN1CCN(Cc2ccc(Cl)cc2)CC1)N/N=C/C=C/c1ccccc1[N+](=O)[O-] do in these assays?
IMPase Li inh: 1%; ALOX12 inhib: -1%; HPGD block: 0%; ALDH1A1 block: inconclusive; PNC assembly inh: 66

What do the screens show for `Cc1cccc(C)c1NC(=O)N1C2CCCC1CC(NC(=O)C(C)(C)C)C2` (centres undefined)?
IMPase Li inh: -1%[38.3 µM]; ALOX12 inhib: 4%; IMPase inh: 13; HPGD block: -2%; ALDH1A1 block: 15%; PNC assembly inh: -96*

How did CS(=O)(=O)N(Cc1ccccc1)c1ccc(C(=O)NCC2CCCO2)cc1 (centres undefined) do in these assays?
IMPase Li inh: 19%[38.3 µM]; ALOX12 inhib: 4%; IMPase inh: 1; HPGD block: -25%; ALDH1A1 block: 8%; PNC assembly inh: 25

Results for COC(CNC(=O)c1ccc2c(c1)ncn2-c1ccc(F)c(F)c1)OC ?
IMPase Li inh: 1%; ALDH1A1 block: 1%

What do the screens show for `Cc1ccc(C2NC(=O)NC(O)(C(F)(F)F)C2C(=O)c2cccs2)o1` (centres undefined)?
IMPase Li inh: 6%; ALOX12 inhib: -3%; IMPase inh: -6; HPGD block: -7%; ALDH1A1 block: inconclusive; PNC assembly inh: -27

Results for N#Cc1c(N)nc(SCC(=O)NC2CCCCC2)c(C#N)c1-c1ccc(Cl)cc1 ?
IMPase Li inh: 16µM*; ALOX12 inhib: 0%; IMPase inh: -5; HPGD block: -13%; ALDH1A1 block: 8%; PNC assembly inh: inconclusive

How did COc1ccc(C2=NN(C(C#N)c3ccc(OC)cc3)C(c3ccccc3)C2)cc1 (centres undefined) do in these assays?
IMPase Li inh: 3%; ALOX12 inhib: -21%; IMPase inh: -1; HPGD block: -6%; ALDH1A1 block: 22µM*; PNC assembly inh: 14

How did O=C(CCc1ccc(S(=O)(=O)NC2CCCCC2)cc1)NCc1cccnc1 do in these assays?
IMPase Li inh: 0%; ALDH1A1 block: 13µM*

How did COCCn1cnc2c(c1=O)c1nc3ccccc3nc1n2/N=C/c1ccc(OC)c(OC)c1 do in these assays?
ALDH1A1 block: 0%

Results for Cc1cccc(C)c1OC[C@@H](N)C(C)C ?
ALOX12 inhib: -5%; IMPase inh: 1

Results for CS(=O)(=O)Nc1cccc(-c2ccc3ncnc(NC4CCNCC4)c3c2)c1 ?
IMPase Li inh: 13%; ALDH1A1 block: inconclusive

What do the screens show for `Cc1nc(NC(C)(C)CO)c([N+](=O)[O-])cc1[N+](=O)[O-]`?
IMPase Li inh: 1%; ALOX12 inhib: -1%; HPGD block: -5%; ALDH1A1 block: 3%; PNC assembly inh: -119*

How did COc1ccc(COn2c(=O)c(C)[n+]([O-])c3ccccc32)cc1OC do in these assays?
IMPase Li inh: 20%[38.3 µM]; ALOX12 inhib: -4%; IMPase inh: 16; HPGD block: -10%; ALDH1A1 block: inconclusive; PNC assembly inh: -111*

What do the screens show for `COc1c(-c2coc3cc4c(cc3c2=O)CC(O)C(C)(C)O4)ccc2c1C=CC(C)(C)O2` (centres undefined)?
IMPase Li inh: 17%; ALOX12 inhib: -20%; HPGD block: 16µM*; ALDH1A1 block: inconclusive

Results for CCN(CC)S(=O)(=O)c1cccc(C(=O)NC(C(=O)NC2=NCCS2)C(C)C)c1 (centres undefined) ?
IMPase Li inh: -14%[38.3 µM]; ALOX12 inhib: -3%; IMPase inh: -4; HPGD block: -6%; ALDH1A1 block: -5%; PNC assembly inh: -116*

What do the screens show for `O=C(CCCc1ccccc1)Nc1ccc2c(c1)OCCO2`?
IMPase Li inh: 0%; ALDH1A1 block: -6%

Results for O=C(N/N=C/c1cn(Cc2ccccc2)c2ccccc12)c1cccnc1 ?
IMPase Li inh: 0%; ALOX12 inhib: 0%; HPGD block: -19%; ALDH1A1 block: 14µM*; PNC assembly inh: -26

Results for O=C(Nc1cccc2ccccc12)c1ccc([N+](=O)[O-])s1 ?
IMPase Li inh: -8%; ALOX12 inhib: -1%; HPGD block: -5%; ALDH1A1 block: -4%; PNC assembly inh: 50
